# Reference: the supplement of paper PMC10849652
# The full data set covers some 8,800 targets. This sample favours those with a hit. About 0.5% of all pairs of compound and target were hits. Unmarked numbers belong to inactive results.
# Assays:
# Test in all cases: log2 fold change, soluble protein after heating vs DMSO (PISA); higher = thermal stabilisation; K562 lysate, 10 uM; active = over 0.2 and 3.5 SD of the protein, either way, in both replicates (recomputed)
# nilotinib = compound: Cc1cn(-c2cc(NC(=O)c3ccc(C)c(Nc4nccc(-c5cccnc5)n4)c3)cc(C(F)(F)F)c2)cn1 [nilotinib]
# Procedure, shortened: (§1)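 K562 pellets were dounce-homogenised in PBS pH 7.4 containing 1 mM MgCl2, and the crude extract, at 1 mg/mL protein, was exposed to 10 μM compound for 30 min. Aliquots were heated for 3 min across 48°C-58°C, pooled, brought to 0.5% NP-40 at 4°C and spun at 21,000xg for 90 min, with the supernatant taken as soluble protein. TMTpro 16plex LC-MS/MS with equalised channel sums quantified that protein. Values are log-two fold changes in thermal stability relative to solvent controls, taken from duplicates.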
# [1] = compound: Cc1nc(Nc2n[nH]c3c2CN(C(=O)N[C@H](CN(C)C)c2ccccc2)C3(C)C)c2sccc2n1
# Procedure, shortened: as §1
# dasatinib = compound: Cc1nc(Nc2ncc(C(=O)Nc3c(C)cccc3Cl)s2)cc(N2CCN(CCO)CC2)n1 [dasatinib]
# Procedure, shortened: as §1
# [2] = compound: Cc1ncc(-c2ccnc(Nc3ccc(S(C)(=O)=O)cc3)n2)n1C(C)C
# Procedure, shortened: as §1
# [3] = compound: Cn1cc(-c2ccc3c(c2)CCN3C(=O)Cc2cccc(C(F)(F)F)c2)c2c(N)ncnc21
# Procedure, shortened: as §1
# quisinostat = compound: Cn1cc(CNCC2CCN(c3ncc(C(=O)NO)cn3)CC2)c2ccccc21 [quisinostat]
# Procedure, shortened: as §1
# tipifarnib = compound: Cn1cncc1[C@@](N)(c1ccc(Cl)cc1)c1ccc2c(c1)c(-c1cccc(Cl)c1)cc(=O)n2C [tipifarnib]
# Procedure, shortened: as §1
# [4] = compound: NC(=O)Nc1cc(-c2cccc(F)c2)sc1C(=O)N[C@H]1CCCNC1
# Procedure, shortened: as §1
# [5] = compound: NC(=O)c1cnc(N[C@@H]2CCCC[C@@H]2N)nc1Nc1cccc(-n2nccn2)c1
# Procedure, shortened: as §1
# [6] = compound: NC1(c2ccc(-c3nc4ccn5c(=O)[nH]nc5c4cc3-c3ccccc3)cc2)CCC1
# Procedure, shortened: as §1
# [7] = compound: NCC(=O)Nc1ccc(-n2nc(C(F)(F)F)cc2-c2ccc3c(ccc4ccccc43)c2)cc1
# Procedure, shortened: as §1
# vorinostat = compound: O=C(CCCCCCC(=O)Nc1ccccc1)NO [vorinostat]
# Procedure, shortened: as §1
# silmitasertib = compound: O=C(O)c1ccc2c(c1)nc(Nc1cccc(Cl)c1)c1ccncc12 [silmitasertib]
# Procedure, shortened: as §1
# [8] = compound: O=C1NC(=O)C(c2cnc3ccccn23)=C1c1cn2c3c(cc(F)cc13)CN(C(=O)N1CCCCC1)CC2
# Procedure, shortened: as §1
# entospletinib = compound: c1cn2cc(-c3ccc4cn[nH]c4c3)nc(Nc3ccc(N4CCOCC4)cc3)c2n1 [entospletinib]
# Procedure, shortened: as §1
# UniProt P08047, sequence (P08047 whole entry, looked up): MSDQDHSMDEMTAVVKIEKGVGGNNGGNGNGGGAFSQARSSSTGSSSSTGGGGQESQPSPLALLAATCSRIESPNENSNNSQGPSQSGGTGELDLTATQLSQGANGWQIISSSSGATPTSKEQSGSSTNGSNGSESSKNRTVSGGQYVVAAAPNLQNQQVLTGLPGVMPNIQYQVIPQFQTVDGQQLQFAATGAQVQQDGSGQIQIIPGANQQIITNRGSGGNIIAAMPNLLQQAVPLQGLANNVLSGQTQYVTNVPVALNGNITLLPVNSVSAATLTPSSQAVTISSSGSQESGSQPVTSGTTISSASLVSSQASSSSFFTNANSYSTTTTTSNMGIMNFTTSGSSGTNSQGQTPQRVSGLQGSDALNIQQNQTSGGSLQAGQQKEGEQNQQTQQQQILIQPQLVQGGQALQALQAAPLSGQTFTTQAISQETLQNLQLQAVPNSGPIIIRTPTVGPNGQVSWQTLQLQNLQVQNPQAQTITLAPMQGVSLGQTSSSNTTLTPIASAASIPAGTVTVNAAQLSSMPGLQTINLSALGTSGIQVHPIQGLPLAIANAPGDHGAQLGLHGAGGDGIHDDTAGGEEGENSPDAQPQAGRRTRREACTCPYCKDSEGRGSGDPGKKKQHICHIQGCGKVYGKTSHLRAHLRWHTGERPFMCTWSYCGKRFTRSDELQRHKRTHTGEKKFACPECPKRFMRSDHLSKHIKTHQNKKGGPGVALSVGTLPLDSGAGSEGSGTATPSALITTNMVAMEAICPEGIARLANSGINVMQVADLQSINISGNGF
# UniProt Q9NP77, sequence (Q9NP77 whole entry, looked up): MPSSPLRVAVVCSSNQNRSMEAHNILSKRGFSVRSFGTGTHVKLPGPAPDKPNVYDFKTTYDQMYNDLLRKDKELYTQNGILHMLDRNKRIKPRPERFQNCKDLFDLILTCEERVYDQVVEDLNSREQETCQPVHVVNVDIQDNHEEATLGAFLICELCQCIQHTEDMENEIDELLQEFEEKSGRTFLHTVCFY
# UniProt P41440, sequence (P41440 whole entry, looked up): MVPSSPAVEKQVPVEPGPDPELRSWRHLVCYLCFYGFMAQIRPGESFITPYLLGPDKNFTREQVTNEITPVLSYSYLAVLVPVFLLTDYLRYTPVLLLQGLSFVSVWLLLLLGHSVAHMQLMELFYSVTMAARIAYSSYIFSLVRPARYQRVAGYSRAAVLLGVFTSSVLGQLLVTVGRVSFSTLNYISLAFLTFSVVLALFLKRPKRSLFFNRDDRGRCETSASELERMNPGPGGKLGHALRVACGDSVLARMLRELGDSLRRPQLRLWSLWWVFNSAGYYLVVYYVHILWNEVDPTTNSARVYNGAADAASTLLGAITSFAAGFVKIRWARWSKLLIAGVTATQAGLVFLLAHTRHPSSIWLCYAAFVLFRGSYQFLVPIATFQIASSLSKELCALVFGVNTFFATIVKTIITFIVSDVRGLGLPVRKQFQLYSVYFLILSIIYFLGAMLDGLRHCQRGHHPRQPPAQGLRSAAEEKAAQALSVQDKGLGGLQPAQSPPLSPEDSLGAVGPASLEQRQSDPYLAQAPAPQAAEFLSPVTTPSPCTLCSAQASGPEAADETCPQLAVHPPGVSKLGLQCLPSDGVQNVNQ
# UniProt Q9H7B4, sequence (Q9H7B4 whole entry, looked up): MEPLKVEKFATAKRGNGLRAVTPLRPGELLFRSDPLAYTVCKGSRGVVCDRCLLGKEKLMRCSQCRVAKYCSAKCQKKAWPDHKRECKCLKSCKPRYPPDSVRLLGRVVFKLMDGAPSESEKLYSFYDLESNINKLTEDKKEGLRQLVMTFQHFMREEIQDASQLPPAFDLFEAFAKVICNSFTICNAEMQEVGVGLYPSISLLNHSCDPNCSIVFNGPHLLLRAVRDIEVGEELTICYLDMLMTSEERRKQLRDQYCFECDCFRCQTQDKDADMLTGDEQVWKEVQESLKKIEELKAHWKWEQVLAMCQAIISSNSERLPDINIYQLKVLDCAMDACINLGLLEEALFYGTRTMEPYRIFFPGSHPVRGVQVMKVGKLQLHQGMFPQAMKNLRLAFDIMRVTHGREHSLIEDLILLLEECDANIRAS
# UniProt P53985, sequence (P53985 whole entry, looked up): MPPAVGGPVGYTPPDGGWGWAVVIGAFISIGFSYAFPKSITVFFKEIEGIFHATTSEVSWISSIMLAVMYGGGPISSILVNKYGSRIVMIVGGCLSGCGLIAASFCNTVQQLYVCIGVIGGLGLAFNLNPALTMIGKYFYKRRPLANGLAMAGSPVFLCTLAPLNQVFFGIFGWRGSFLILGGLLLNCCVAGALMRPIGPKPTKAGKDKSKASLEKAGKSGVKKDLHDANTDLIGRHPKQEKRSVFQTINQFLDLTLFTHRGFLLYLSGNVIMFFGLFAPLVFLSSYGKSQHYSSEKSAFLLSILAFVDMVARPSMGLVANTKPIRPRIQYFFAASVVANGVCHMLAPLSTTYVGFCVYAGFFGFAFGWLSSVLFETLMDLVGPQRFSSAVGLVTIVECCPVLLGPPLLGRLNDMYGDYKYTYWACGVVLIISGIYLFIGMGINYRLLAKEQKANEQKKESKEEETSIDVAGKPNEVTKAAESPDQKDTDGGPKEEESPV
# UniProt Q8N1S5, sequence (Q8N1S5 whole entry, looked up): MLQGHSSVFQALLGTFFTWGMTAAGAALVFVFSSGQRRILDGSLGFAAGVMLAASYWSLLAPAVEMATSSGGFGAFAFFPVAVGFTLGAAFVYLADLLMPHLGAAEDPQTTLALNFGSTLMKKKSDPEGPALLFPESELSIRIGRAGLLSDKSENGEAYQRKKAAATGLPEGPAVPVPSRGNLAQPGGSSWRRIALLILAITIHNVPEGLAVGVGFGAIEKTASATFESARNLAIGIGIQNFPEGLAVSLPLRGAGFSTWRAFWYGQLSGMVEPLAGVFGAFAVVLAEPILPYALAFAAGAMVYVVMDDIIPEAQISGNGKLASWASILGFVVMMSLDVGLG
# UniProt Q96EX1, sequence (Q96EX1 whole entry, looked up): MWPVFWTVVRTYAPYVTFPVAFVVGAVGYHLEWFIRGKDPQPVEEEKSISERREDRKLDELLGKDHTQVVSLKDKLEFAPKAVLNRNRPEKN
# UniProt Q9UMZ2, sequence (Q9UMZ2 whole entry, looked up): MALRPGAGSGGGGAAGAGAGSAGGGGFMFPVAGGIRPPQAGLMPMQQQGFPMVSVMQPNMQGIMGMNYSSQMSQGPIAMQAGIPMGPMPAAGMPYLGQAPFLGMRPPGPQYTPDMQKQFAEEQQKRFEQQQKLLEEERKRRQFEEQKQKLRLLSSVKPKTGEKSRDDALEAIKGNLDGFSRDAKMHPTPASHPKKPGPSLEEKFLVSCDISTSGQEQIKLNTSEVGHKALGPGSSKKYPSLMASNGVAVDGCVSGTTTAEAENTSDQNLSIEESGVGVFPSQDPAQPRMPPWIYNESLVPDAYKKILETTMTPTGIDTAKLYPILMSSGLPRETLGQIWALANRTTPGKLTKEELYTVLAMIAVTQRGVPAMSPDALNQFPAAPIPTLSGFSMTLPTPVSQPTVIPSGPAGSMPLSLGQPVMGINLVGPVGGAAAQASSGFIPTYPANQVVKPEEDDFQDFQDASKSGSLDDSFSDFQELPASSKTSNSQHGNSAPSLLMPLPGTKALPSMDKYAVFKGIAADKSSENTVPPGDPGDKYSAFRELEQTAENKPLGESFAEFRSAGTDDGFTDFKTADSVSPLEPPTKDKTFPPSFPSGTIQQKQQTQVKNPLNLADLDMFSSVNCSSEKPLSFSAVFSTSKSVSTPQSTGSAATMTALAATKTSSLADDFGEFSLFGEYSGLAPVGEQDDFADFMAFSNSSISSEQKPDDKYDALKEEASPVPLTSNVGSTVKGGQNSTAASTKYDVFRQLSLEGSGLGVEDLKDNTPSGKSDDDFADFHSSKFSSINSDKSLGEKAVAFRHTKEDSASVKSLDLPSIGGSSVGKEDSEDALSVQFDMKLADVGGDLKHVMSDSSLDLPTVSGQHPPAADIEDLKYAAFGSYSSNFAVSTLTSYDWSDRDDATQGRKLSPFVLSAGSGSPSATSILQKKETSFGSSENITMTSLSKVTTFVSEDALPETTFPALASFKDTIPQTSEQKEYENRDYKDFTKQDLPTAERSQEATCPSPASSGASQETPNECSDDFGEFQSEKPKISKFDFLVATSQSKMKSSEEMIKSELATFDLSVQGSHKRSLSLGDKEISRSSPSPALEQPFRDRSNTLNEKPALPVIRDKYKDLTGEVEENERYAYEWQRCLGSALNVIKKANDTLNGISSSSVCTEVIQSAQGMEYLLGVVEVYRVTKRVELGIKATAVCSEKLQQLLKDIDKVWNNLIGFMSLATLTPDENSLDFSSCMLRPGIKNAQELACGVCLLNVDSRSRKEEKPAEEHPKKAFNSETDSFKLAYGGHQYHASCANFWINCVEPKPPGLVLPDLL
# UniProt Q14534, sequence (Q14534 whole entry, looked up): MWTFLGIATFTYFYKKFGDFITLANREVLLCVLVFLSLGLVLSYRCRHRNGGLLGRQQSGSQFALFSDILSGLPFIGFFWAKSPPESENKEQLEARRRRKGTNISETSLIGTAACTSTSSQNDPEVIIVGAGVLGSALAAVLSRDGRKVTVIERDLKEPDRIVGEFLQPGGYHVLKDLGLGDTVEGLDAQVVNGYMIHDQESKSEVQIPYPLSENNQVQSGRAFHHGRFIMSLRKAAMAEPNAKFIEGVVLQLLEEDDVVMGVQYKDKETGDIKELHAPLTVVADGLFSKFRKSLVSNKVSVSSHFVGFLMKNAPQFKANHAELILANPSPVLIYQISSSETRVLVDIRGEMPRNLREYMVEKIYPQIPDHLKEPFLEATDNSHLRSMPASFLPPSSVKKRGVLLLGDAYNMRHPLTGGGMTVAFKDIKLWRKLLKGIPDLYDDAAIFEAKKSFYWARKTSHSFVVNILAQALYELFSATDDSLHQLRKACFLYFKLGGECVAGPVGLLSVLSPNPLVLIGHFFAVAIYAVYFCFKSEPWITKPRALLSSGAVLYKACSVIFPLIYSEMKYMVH
Target,log2 fold change (nilotinib),log2 fold change [1],log2 fold change (dasatinib),log2 fold change [2],log2 fold change [3],log2 fold change (quisinostat),log2 fold change (tipifarnib),log2 fold change [4],log2 fold change [5],log2 fold change [6],log2 fold change [7],log2 fold change (vorinostat),log2 fold change (silmitasertib),log2 fold change [8],log2 fold change (entospletinib)
SLC39A11 (UniProt Q8N1S5),0.072,-0.039,-0.092,-0.008,-0.123,0.127,0.068,0.045,0.026,0.099,-0.076,0.103,-0.015,0.058,-0.137
SMARCAD1 isoform 2 (UniProt Q9H4L7),-0.001,-0.008,-0.033,-0.005,-0.005,-0.054,-0.025,0.016,0.059,-0.007,-0.005,-0.27 (active),0.012,0.014,0.013
SYNRG (UniProt Q9UMZ2),-0.007,0.012,0.009,0.036,0.001,0.021,-0.025,0.018,0.026,-0.079,0.02,-0.002,-0.01,-0.002,-0.014
STK25 (UniProt O00506),0.037,0.265,0.235,0.026,0.059,0.013,-0.027,0.165,0.032,-0.009,-0.024,-0.06,0.051,-0.03,-0.043
SLC25A36 (UniProt Q96CQ1),0.081,-0.007,0.012,0.04,0.085,0.045,-0.119,-0.08,0.003,-0.031,-0.172,-0.071,0.001,0.033,0.013
SSU72 (UniProt Q9NP77),0.031,-0.007,-0.008,-0.028,0.037,-0.002,0.02,-0.021,-0.013,0.041,0.015,0.112,-0.026,-0.021,-0.014
SMAP2 (UniProt Q8WU79),-0.058,0.026,-0.013,0.037,0.06,0.072,-0.038,0.076,0.026,0.022,0,-0.032,0.017,-0.04,-0.028
SYNE2 isoform 2 (UniProt Q8WXH0),0.086,-0.034,0.032,-0.002,-0.024,-0.176,0.005,-0.043,-0.021,-0.091,0.071,0.088,-0.015,0.051,-0.003
SLC19A1 (UniProt P41440),-0.026,0.014,0.019,-0.032,-0.017,-0.077,-0.01,-0.015,-0.027,-0.004,0.003,0.01,-0.024,-0.054,-0.002
SMIM12 (UniProt Q96EX1),0.014,0.025,0.09,0.027,0.061,-0.093,-0.023,0.002,-0.016,-0.041,-0.044,0.174,-0.003,-0.025,-0.058
SLC16A1 (UniProt P53985),0.044,0.043,0.137,-0.009,-0.005,-0.064,0.005,0.012,-0.028,-0.003,0.004,-0.62 (active),-0.012,-0.01,0.012
SQLE (UniProt Q14534),0.082,0.014,-0.09,-0.039,0.024,0.191,0.018,-0.014,-0.032,-0.034,0.01,0.103,-0.056,-0.042,0.029
SMYD3 (UniProt Q9H7B4),0.004,0.022,-0.101,0.01,-0.029,-0.056,0.031,0.038,0.036,-0.051,0.044,-0.202 (active),0.029,-0.003,-0.008
TAF1B (UniProt Q53T94),-0.061,-0.067,-0.174,-0.105,0.635,-0.064,-0.103,0.017,0.015,–,0.673 (active),–,–,-0.044,-0.026
SP1 (UniProt P08047),-0.035,-0.02,-0.028,0.117,-0.019,0.055,-0.031,-0.02,0.008,0.005,0.001,-0.376 (active),-0.045,0.081,-0.006
TADA3 (UniProt O75528),-0.022,-0.036,-0.014,-0.023,0.019,-0.037,-0.035,0.006,0.024,-0.044,0.018,-0.289 (active),-0.021,0.034,0.009
TARBP1 (UniProt Q13395),-0.045,0.036,-0.03,-0.003,0.046,-0.158,0.007,0.142,0.007,-0.021,-0.151,-0.608 (active),0.097,0.017,0.028
SFR1 isoform 2 (UniProt Q86XK3),-0.029,0.068,0.055,0.045,-0.058,-0.029,0.072,-0.004,0.02,-0.039,0.092,-0.074,0.023,-0.026,-0.043
